# In PubChem BioAssay (NCATS):
# Values without a mark were called inactive. Calls come from the whole dose curve; as a rule, active = well fitted curve in the direction sought with a large enough effect; inconclusive = small, poorly fitted or top-dose-only effect, or another doubt; inactive = no such curve, though single readings can be large or run the other way.
# Target: Methanococcus maripaludis chaperonin (MmCpn) (UniProt Q6LX38)
# Assay: High-Throughput Screening for Modulators of Cytosolic Chaperonin Activity: MmCpn Primary Screen (AID 488978); note: 0% is about no effect
# Settings: Purified MmCpn ATPase activity, ADP HTRF detection, 10 min; series mostly up to 76.9 µM; activity change, negative = inhibition: at the top concentration
# Description: Chaperonins are key components of the cellular chaperone machinery. These large complexes consist of two stacked 7-9 membered rings, each containing a central cavity. Substrates are folded within the cavity in an ATP-dependent manner. TRiC is a complex of eight different, essential proteins. As each of the genes encoding the eight subunits is essential for cell viability and no protocol has been developed to overexpress this enzyme to high levels, several groups have turned to the archaeal homolog of TRiC from Methanococcus maripaludis (MmCpn) as a model system for the study of the type II chaperonin family.
# MmCpn was kindly provided by the laboratory of Judith Frydman.
# 1. Dispense 1.5 ul enzyme of either TriC at 100 nM or MmCpn at 50 nM final concentration.
# 2. Transfer 23 nl of compound to plate, incubate 5 min at RT.
# 3. 1.5 ul ATP at 30 uM at final concentration dispensed into plate.
# 4. Incubate for 10 minutes at 37C (MmCPN), 30C (TriC).
# 5. 3 ul of the Cisbio ADP Transcreener HTRF detection reagent prepared according to protocol dispensed into plate.
# 6. Incubate for 5 minutes.
# 7. Read using EnVision plate reader at Excitation = 320nm and Emission = 590nm, 665nm
# Methanococcus maripaludis chaperonin (MmCpn), sequence (Q6LX38 1-543): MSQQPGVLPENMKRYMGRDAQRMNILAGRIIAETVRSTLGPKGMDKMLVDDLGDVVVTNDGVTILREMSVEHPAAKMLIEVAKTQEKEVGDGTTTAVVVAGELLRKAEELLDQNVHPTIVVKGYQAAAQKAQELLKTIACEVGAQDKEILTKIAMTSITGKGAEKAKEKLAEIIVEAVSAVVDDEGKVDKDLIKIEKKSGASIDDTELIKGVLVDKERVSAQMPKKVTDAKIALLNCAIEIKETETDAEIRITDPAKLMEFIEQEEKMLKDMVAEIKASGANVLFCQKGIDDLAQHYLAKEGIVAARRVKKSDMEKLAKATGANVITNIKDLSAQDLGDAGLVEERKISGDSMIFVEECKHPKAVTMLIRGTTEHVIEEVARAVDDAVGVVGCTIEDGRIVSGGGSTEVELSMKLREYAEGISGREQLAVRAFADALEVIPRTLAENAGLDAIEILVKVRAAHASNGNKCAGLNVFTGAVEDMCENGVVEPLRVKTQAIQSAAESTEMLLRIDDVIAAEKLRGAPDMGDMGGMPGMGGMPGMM
row,Structure (SMILES),"activity change, negative = inhibition [%]"
1,OCCN1CCN(CC/C=C2/c3ccccc3Sc3ccc(C(F)(F)F)cc32)CC1,1.22
2,CCc1cccc(N(C)C(N)=Nc2cccc3ccccc23)c1,0.989
3,O=C1NCN(c2ccccc2)C12CCN(CCCC(c1ccc(F)cc1)c1ccc(F)cc1)CC2,1.57
4,CCN(CC)CCOCCOC(=O)C1(c2ccccc2)CCCC1,-1.95
5,Cc1scc2c1N(C(=O)CN1CCN(C)CC1)c1ccccc1NC2=O,0.13
6,CCn1ccnc1CC1COc2ccccc2O1 (stereo not given),-1.03
7,CCN1CCc2nc(N)oc2CC1,-0.83
8,CC(=O)OC(C)C[N+](C)(C)C (stereo not given),0.181
9,Cc1ccc(/C(=C\CN2CCCC2)c2ccccn2)cc1,-1.25
10,NS(=O)(=O)c1cc2c(cc1Cl)NC(C1CC3C=CC1C3)NS2(=O)=O (stereo not given),0.0956
11,Nc1c2c(nc3ccccc13)CCCC2O (stereo not given),1.48
12,O=C(CCCN1CCC(O)(c2cccc(C(F)(F)F)c2)CC1)c1ccc(F)cc1,1.98
13,CCCN(CCC)CCc1cccc2c1CC(=O)N2,3.05
14,CC1=C(C)C(=O)C(CCCCC#CCCCC#CCO)=C(C)C1=O,-1.7
15,COc1ccc([C@@H]2Sc3ccccc3N(CCN(C)C)C(=O)[C@@H]2OC(C)=O)cc1,-2.18
16,CN1CCN(C2=Nc3ccccc3Oc3ccc(Cl)cc32)CC1,8.65
17,CC(C)(C)c1ccc(C(=O)CCCN2CCC(OC(c3ccccc3)c3ccccc3)CC2)cc1,2.25
18,CNCCC(Oc1ccccc1OC)c1ccccc1 (stereo not given),0.401
19,COc1cc2c(cc1OC)-c1cc(=Nc3c(C)cc(C)cc3C)n(C)c(=O)n1CC2,0.329
20,CN(C)C/C=C(/c1ccc(Br)cc1)c1cccnc1,1.42

row,Structure (SMILES),"activity change, negative = inhibition [%]"
1,COC(=O)C1=C(C)NC(C)=C(C(=O)OCCN(C)Cc2ccccc2)C1c1cccc([N+](=O)[O-])c1 (stereo not given),1.14
2,Cc1nc2c([nH]1)c(=O)n(C)c(=O)n2Cc1ccco1,0.251
3,CC(C)COCC(CN(Cc1ccccc1)c1ccccc1)N1CCCC1 (stereo not given),-1.69
4,CC(=O)OCC1=C(C(=O)O)N2C(=O)[C@@H](NC(=O)Cc3cccs3)[C@H]2SC1,0.57
5,C[C@H](CS)C(=O)N1CCC[C@H]1C(=O)O,-0.177
6,Cc1nc2ccccn2c(=O)c1CCN1CCC(C(=O)c2ccc(F)cc2)CC1,-0.942
7,CCN(CC)CCNC(=O)c1cc(S(C)(=O)=O)ccc1OC,0.0086
8,NC/C=C/C(=O)O,-0.553
9,COc1cc(C(=O)OCCCN2CCCN(CCCOC(=O)c3cc(OC)c(OC)c(OC)c3)CC2)cc(OC)c1OC,-1.7
10,COc1ccc(CCN(C)CCCC(C#N)(c2cc(OC)c(OC)c(OC)c2)C(C)C)cc1OC (stereo not given),1.41
11,COc1ccc2c(c1OC)C(=O)O[C@@H]2[C@H]1c2c(cc3c(c2OC)OCO3)CCN1C,2.3
12,COc1cc(Cc2cnc(N)nc2N)cc(OC)c1OC,0.99
13,CC(C)(C)NCC(O)c1cc(O)cc(O)c1 (stereo not given),-0.472
14,C[C@@H](O)[C@H]1C(=O)N2C(C(=O)O)=C(SCCN=CN)C[C@H]12,0.258
15,CC(=O)[C@@]1(O)CC[C@H]2[C@@H]3CCC4=CC(=O)CC[C@]4(C)[C@H]3CC[C@@]21C,-1.4
16,N[C@@H](COP(=O)(O)O)C(=O)O,-0.63
17,Nc1nc(N)c2nc(-c3ccccc3)c(N)nc2n1,-8.3
18,C[C@]12CC[C@@H]3c4ccc(O)cc4C[C@@H](CCCCCCCCCS(=O)CCCC(F)(F)C(F)(F)F)[C@H]3[C@@H]1CC[C@@H]2O (stereo not given in full),-1.67
19,C[C@]12CCC(=O)C=C1CC[C@@H]1[C@@H]2C(=O)C[C@@]2(C)[C@H]1CC[C@]2(O)C(=O)CO,-0.143
20,CCCCNc1ccc(C(=O)OCCN(C)C)cc1,-1.19
